D1 PAM: enhances dopamine response at the human D1 receptor; P21728; potentiation, % at 10 µM; AID 504651; actives 0.036% (n = 360,000); HEK293 TREx D1 cells, calcium flux, dopamine EC20 potentiation; in the data active = potentiation above about 30%; note: 0% is about no effect
Target sequence (P21728 whole entry, looked up): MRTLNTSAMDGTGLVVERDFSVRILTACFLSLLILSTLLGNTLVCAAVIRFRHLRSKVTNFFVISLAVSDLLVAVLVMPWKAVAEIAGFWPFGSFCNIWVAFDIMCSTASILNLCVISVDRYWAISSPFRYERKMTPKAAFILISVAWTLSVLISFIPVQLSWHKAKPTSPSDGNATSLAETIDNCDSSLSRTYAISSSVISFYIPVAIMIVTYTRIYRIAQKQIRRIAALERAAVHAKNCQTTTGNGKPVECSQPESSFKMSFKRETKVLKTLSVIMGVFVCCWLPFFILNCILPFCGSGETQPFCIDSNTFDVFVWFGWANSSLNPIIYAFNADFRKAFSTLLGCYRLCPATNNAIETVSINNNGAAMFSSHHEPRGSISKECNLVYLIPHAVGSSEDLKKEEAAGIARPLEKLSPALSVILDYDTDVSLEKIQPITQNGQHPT
TRHR ag: agonists of human TRH receptor; P34981; TRHR cells, calcium flux fluo-8, FDSS agonist mode; activation, % at 2 µM; actives 0.18% (n = 360,000); note: 0% is about no effect
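Agonist-mode FDSS calcium read (Ex 480/Em 530, 1 s cycles) in 1536-well TRHR cells with fluo-8 dye, after 10-cycle baseline and 23 nL compound addition; TRH at EC20 (10 nM final) added afterwards for the enhancer phase.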
TRHR enhancer: allosterically enhances the human TRH receptor; actives 0.66% (n = 360,000); TRHR cells, fluo-8 calcium fluorescence, EC20 TRH enhancement; enhancement, % at 2 µM; in the data active = enhancement above about 30%; note: 0% is about no effect
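TRHR-expressing cells loaded with fluo-8 calcium dye were read kinetically (ex 480/em 530) during compound addition, then stimulated with an EC20 of TRH (10 nM final). Enhancement of the Gq-mediated intracellular calcium response was scored.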
D1 antag: blocks dopamine activation of the human D1 receptor | HEK293 TREx D1 cells, calcium flux, dopamine EC80; active compounds read low | activity change, negative = inhibition, % at 10 µM | actives 3.2% (n = 360,000); in the data active = activity change below about -30%; note: % is set by controls: 0 for no effect and ±100 for the full control effect
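Allosteric or orthosteric antagonism assessed as attenuation of the calcium response to EC80 dopamine, added 180 s after compound, in induced HEK293 Trex D1 cells loaded with no-wash calcium dye.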
D1 agonist: activates the human D1 dopamine receptor; HEK293 T-REx D1 cells, calcium flux, agonist mode; AID 504660; P21728; actives 1% (n = 360,000); activation, % at 2 µM; note: 0% is about no effect
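Tetracycline-induced HEK293 TREx D1 cells, force-coupled to calcium signalling, were dye-loaded with a no-wash calcium kit. Compound was pin-added after a 10 s baseline. Fluorescence was read kinetically at 1 cycle/s for 180 s, with calcium rises flagged as agonism.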
Starred values were filed as active, the others as inactive; x = not tested or not shown; ! = not confirmed by another sample. In the library only some 4.6% were active in any assay of this set; here they are far more common. Cut-off read from the data, not from the text of the source, unless noted: active = activation above about 30%; inactive = the rest.

SMILES	D1 PAM	TRHR ag	TRHR enhancer	D1 antag	D1 agonist
CCC(=O)Nc1cc(-c2cccc(C)c2)nn1-c1ccccc1	0	0	6	9	0
Cc1ccc(CNC(=O)c2ccc(Cn3c(=O)c4ccccc4n(CC(=O)Nc4ccc(C)cc4)c3=O)cc2)cc1	2	1	6	6	33*
CCCN(CCC)C(=O)c1cc2c(=O)n3cccc(C)c3nc2s1	3	-1	-7	-60*!	0
CCOC(=O)C(CC)N1CCN(Cc2ccc(F)cc2)C(=O)C1=O (stereo unspecified)	-1	0	-2	-20	2
CC(=O)c1ccc(NC(=O)Cn2c(-n3nc(C)cc3C)nc(C)c(C)c2=O)cc1	6	-1	-3	x	-4
Cc1cccc(CCNC(=O)c2ccc3c(c2)nc2n3CCCCC2)c1	-2	0	-5	11	-1
CCn1c(C(=O)NC(C)c2ccc3c(c2)OCCO3)cc2sccc21 (stereo unspecified)	-1	0	1	-32*	6
O=S(=O)(c1ccccc1)N1CCN(S(=O)(=O)N2CCCCC2)CC1	-2	1	0	10	2
N#CN=C(N)c1ccccc1	3	0	-4	-56*!	1
COc1cccc(C2CC(=O)Nc3cc4c(cc32)OCCO4)c1OC (stereo unspecified)	1	1	14	3	0
COc1ccc(C(C)=O)cc1Cn1nc(C)c([N+](=O)[O-])c1C	-4	0	-6	-1	1
CC1=C(C(=O)NCCc2ccc(Cl)cc2)C2(CCCCC2)OC1=O	-1	0	2	-4	2
O=C(NCCCN1CCN(c2ccc(F)cc2)CC1)c1cnn(-c2ccc(F)cc2)c1-n1cccc1	-2	1	4	1	10
CCc1ccc(NCc2cccn2-c2nnc(N3CCCCCC3)s2)cc1	2	0	8	-31*	0
COC(=O)CN1C(=O)S/C(=C/c2ccc(N3CCCCC3)o2)C1=O	6	56*	20	7	57*
Cc1cc(Cl)c(S(=O)(=O)Nc2ccc3c(c2)OCO3)cc1OCC(N)=O	-4	1	11	-34*	3
Cc1cc(NC(=O)COc2cccc3cccnc23)no1	0	0	-1	0	1
COc1ccc(NC(=O)c2cccc3c(=O)c4c([nH]c23)CCCC4)cc1	-4	0	-2	-33*	7
CC(=O)NN1C(=O)c2ccccc2NC1c1ccccc1O (stereo unspecified)	10	0	33*	29	2
CCc1nnc(NS(=O)(=O)c2ccc(NC(=S)NC(=O)c3ccc(Br)cc3)cc2)s1	-5	0	35*	-12	2
Cc1ccc(NC(=O)CCC(=O)NNC(=O)NC23CC4CC(CC(C4)C2)C3)cc1C	-3	0	5	-11	50*
CC(=O)c1c(C)nc2ccccc2c1N	3	0	-4	9	0
O=C(Nc1cccc(Cl)c1)OCCOc1ccccc1	-5	0	-3	-31*	8
O=C(C1CCN(S(=O)(=O)c2cccc3cccnc23)CC1)N1CCCC1	-6	0	-6	-2	1
O=C(Nc1ccc(OCc2cc(=O)n3c4c(sc3n2)CCCC4)cc1)c1ccccc1	2	0	1	9	0
SMILES	D1 PAM	TRHR ag	TRHR enhancer	D1 antag	D1 agonist
CCN(CC)CCN(C(=O)c1ccco1)c1nc2c(C)c(C)ccc2s1	-3	-1	38*	4	19
CCOC(=O)c1cc(-c2ccccc2)n(CCC(=O)NCCc2ccccc2)c1C	-4	0	-8	1	16
CC(NC(=O)[C@H](C)NC(=O)N1CCn2c1nc1ccccc12)c1ccccc1 (stereo partly specified)	2	-1	8	2	2
CCC(=O)c1ccc(OCC(=O)OCC(=O)NCCC2=CCCCC2)cc1	-5	0	-4	-31*	8
COc1ccccc1N(CC(=O)NCCc1ccccc1)S(C)(=O)=O	-2	0	14	19	0
COC(=O)C1(c2ccccc2)NC(c2ccc(O)cc2)C2C(=O)N(c3ccc4c(c3)OCO4)C(=O)C21 (stereo unspecified)	-5	0	-1	-56*	0
COc1ccc(NC(=O)Nc2cccc(OCc3cc(=O)n4cccc(C)c4n3)c2)c(OC)c1	-1	0	8	5	1
Fc1ccc(-c2n[nH]c(=S)n2Cc2ccccc2)cc1	-6	-2	-5	-3	-1
COc1ccc(NC(=O)Nc2ccc3c(c2)CCC3)c(OC)c1	-4	0	0	x	-2
N#Cc1nc(Nc2ccc(Br)cc2)nc(NC2CCCC2)n1	-4	-2	2	-29	7
NC(=O)NCc1ccccc1Cl	-3	1	-3	-38*	1
CC1(C)C=C(c2ccc(C=O)s2)CC(C)(C)N1C=O	-5	0	-2	-31*	1
CN(C)S(=O)(=O)c1ccc(NC(=O)CN2C(=O)NC3(CCCC3)C2=O)cc1	-6	1	36*	-10	5
CCc1nnc2c(N3CCN(c4cccc(C(F)(F)F)c4)CC3)nc3ccccc3n12	-1	0	-1	-3	1
Cc1nn(C)cc1NC(=O)Cn1nc(C(F)(F)F)cc1C1CC1	-7	0	-1	-67*	-1
O=C(CSc1nnc(COc2ccc(Cl)cc2)o1)N1CCCC1	-2	-2	-7	10	1
CCOc1ccccc1C(=O)N1CC(=O)Nc2ccc(Cl)cc2C1c1ccccc1 (stereo unspecified)	-1	1	-4	12	1
CC1=C(C(=O)OCC(C)C)C(c2ccccc2Cl)NC(=O)N1C (stereo unspecified)	x	-1	-1	-5	5
CC1=CC(C)(C)N(C(=O)c2ccccc2)c2ccc(C)cc21	-2	8	-3	-13	57*
COc1ccc(S(=O)(=O)N2c3ccccc3OCC2C(C)(C)C)cc1 (stereo unspecified)	-8	1	-4	-63*	4
Cc1ccnc2nc(C(=O)OCCOc3ccc(F)cc3)nn12	0	-3	5	-14	3
CN1C(=O)c2ccccc2Sc2ccc(NC(=O)NCc3ccc(Cl)cc3)cc21	-2	0	3	2	-1
Cc1cc(Oc2c(C(F)(F)F)oc3c(CN4CCC(C)CC4)c(O)ccc3c2=O)cc(C)c1Cl	-4	0	10	-7	-1
O=C(Nc1c2c(nn1-c1ccc(Cl)cc1)CS(=O)(=O)C2)c1ccc(Br)cc1	-2	1	2	-32*	12
O=[N+]([O-])c1ccc(N2CCN(Cc3ccc([N+](=O)[O-])o3)CC2)cc1	-10	1	-11	-33*	8
COc1ccc(CN2CC34C=CC(O3)C(C(=O)O)C4C2=O)cc1 (stereo unspecified)	x	0	2	-58*	1
CCc1ccc(CN2CCc3nc(Nc4ccc5c(c4)OCCO5)ncc3C2)cc1	0	1	4	-66*	1
